# Screening data deposited in PubChem by National Center for Advancing Translational Sciences (NCATS).
# The sample as a whole holds a higher share of hits than the screen did.
# KDM5B inh – KDM5B demethylase inhibition; Q9UGL1; KDM5B demethylase, FDH-coupled NADH fluorescence (FDH is formaldehyde dehydrogenase); Potency, µM (highest dose often 57.7 µM), hits mostly inhibitors; 2.6% of 220,000 active; AID 1347165; active = well fitted inhibition curve with a large enough effect; note: nearly all actives have a fitted effect of over 70% in size
#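 KDM5BΔAP (200 nM final) in 50 mM HEPES pH 7.5, 0.01% Tween-20 was preincubated 10 min at RT with compound over a concentration range. Substrate mix (H3K4me3 12.5 µM, α-KG 25 µM, Fe²⁺, ascorbate, NAD⁺, FDH) was added, and NADH fluorescence change over 30 min gave dose-response curves.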
# A number is an active result; . = inactive.
SMILES,KDM5B inh
O=C(O)CCCN1CCCCCC1,.
COc1ccnc(-c2nnc3ccc(Nc4cc(OC)c(OC)c(OC)c4)nn23)c1,.
O=C(c1cccc2[nH]ccc12)N1CCC(n2cc(-c3nc(-c4ccccc4)no3)nn2)C1 (stereo not drawn),25.1µM
CCn1cc(C(=O)N2CCCC(C(=O)Nc3cccc(-c4cc5ccccc5[nH]4)c3)C2)cn1 (stereo not drawn),28.2µM
COc1ccc(CN[C@H]2[C@H](O)[C@H](O)C[C@@H]2c2cccnc2)cc1,.
O=C(/C=C/c1cnc2ccccc2n1)NCc1cccnc1,.
O=C(c1ccc(C(F)(F)F)cc1)N1CCCC2(CN[S+](=O)([O-])c3ccccc3N2)C1 (stereo not drawn),.
O=C(CSc1nc2cc(C(F)(F)F)ccc2s1)c1ccc2c(c1)CCCC2,.
Cc1ccccc1-n1cc(CN(C)Cc2nc(-c3ccc(C(F)(F)F)cc3)no2)cn1,.
CCCNC(=O)c1cc(C)nc2ccccc12,.
Cc1nnc2n1CCC(NC(=O)c1cnccn1)CC2 (stereo not drawn),.
COc1cccc(-c2nc3cnccn3c2NCCC(=O)N2CCc3ccccc32)c1,22.4µM
CO[C@H]1[C@H](NC(=O)c2cc3ccccc3[nH]2)c2ccccc2C12CCNCC2,22µM
O=C(NCc1nnc2ccc(-c3ccccc3)nn12)c1ccccn1,28µM
CC(=O)Nc1cccc(NC(=O)CCc2ncc(-c3ccc(Cl)cc3)o2)c1,.
COc1cc(C)cc(C(C(=O)O)N2CCN(c3cnccn3)CC2)c1OC (stereo not drawn),28.2µM
CCC(=O)N1Cc2ccccc2CC2(CCCCN2Cc2ccncc2)C1 (stereo not drawn),.
O=C(C1=C(O)C(=O)N(CCc2ccccc2)C1c1ccc(Br)cc1)c1cccs1 (stereo not drawn),.
O=C(c1ccc(CNc2nccc(-c3cccnc3)n2)cc1)N1CCCCC1,28.2µM
Nc1ncccc1CN1CC[C@@H]2OCC(=O)N(c3ccccc3)[C@H]2CC1,.
Cc1ccc(-c2cc3c(=O)n(CCNC(=O)Cc4ccccc4Cl)ccn3n2)c(C)c1,.
COc1ccc(-c2cc(C(=O)N3CCOCC3)c3c(C)nn(-c4ccccc4)c3n2)cc1,79µM
CCS(=O)(=O)N1CCC(NC(=O)c2ccccc2C(=O)c2ccc(C)cc2)CC1,.
Cn1nccc1CN1CCCC2(COc3ccccc3C(=O)N2)C1 (stereo not drawn),39.8µM
COc1ccccc1-c1nc(C(=O)NCCc2ccc(Cl)cc2)n2ccncc12,79µM
SMILES,KDM5B inh
Cc1ccc(C)c(-c2ccc(C(=O)NCCCn3ccnc3C(C)C)cn2)c1,.
O=C(NCCOc1ccccc1)C1CN(Cc2ccccc2)C(=O)N1 (stereo not drawn),.
c1ccc(-c2noc(CSc3nnnn3C3CC3)n2)cc1,.
COc1cccc(CNC(=O)[C@@H]2C[C@@H](O)CN2C2CCN(C(=O)c3cnccn3)CC2)c1,.
Cc1cccc(C(=O)N2CCN(C(=O)c3nnn4c3COC(c3ccccc3)C4)CC2)c1 (stereo not drawn),.
CCOc1ccccc1-c1noc(-c2nnn3c2COC(c2ccc(C)cc2C)C3)n1 (stereo not drawn),.
CC(C)NC(=O)N1CC2ON=C(C(=O)N3CCCC3)C2C1 (stereo not drawn),.
CCNc1c(NS(=O)(=O)c2ccc(OC)c(OC)c2)c(=O)oc2ccccc12,.
CC(C)(C)NC(=O)CCc1ccc(C#N)cc1,.
Cc1cc(C(=O)N2CCCC2)n[nH]1,.
Cc1ccc(NC(=O)C2CCN(c3cc(C(F)(F)F)ncn3)CC2)cc1,25µM
O=C(NCc1ccco1)N1CCc2nc3cc(-c4ccccc4Cl)[nH]n3c(=O)c2C1,14µM
O=C(NCc1ccccc1)NC(NC(=O)c1ccccc1)(C(F)(F)F)C(F)(F)F,.
COc1ccc(C(=O)N2CCC(N3CCNC3=O)CC2)cc1,89.1µM
CC(=O)c1ccc(S(=O)(=O)N2CCCC2c2cccn2C)cc1 (stereo not drawn),.
O=C(NCC1CCN(c2cc(-c3ccccc3)[nH]n2)CC1)c1ccc(=O)[nH]c1,.
CCOC(=O)c1nn(Cc2ccc(OC)cc2)c2c1CN(C(=O)c1cn3ccccc3n1)CC2,.
Cc1ccc(-c2nc(C)c(C(=O)NC3C=CS(=O)(=O)C3)s2)cc1 (stereo not drawn),.
O=C(O)CCn1ncc2cc(OCC3CCN(C(=O)Oc4ccccc4)CC3)ccc21,.
Cc1nn(-c2ccc(F)cc2)c(Oc2ccc(F)cc2F)c1CCC(=O)NCC1CCCO1 (stereo not drawn),.
COc1ccc(CNC(=O)c2c[nH]c3ncccc23)cc1OC,.
COc1ccc(CN2CCC(CO)(CN3CCCC3)CC2)c(OC)c1C,.
CC(=O)NNC(=S)NCc1ccc(C)cc1,.
COCC[C@]1(O)CCN(C(=O)c2cccc(S(N)(=O)=O)c2)C[C@H]1C,.
COc1ccc(C(=O)N2CCCC3(C2)NC(=O)N(Cc2ccccc2)C3=O)cc1 (stereo not drawn),.
SMILES,KDM5B inh
COc1cc(CC(=O)NC(C)c2cccs2)cc(OC)c1OC (stereo not drawn),.
O=C(NCCn1ccn2nc(-c3ccc(F)cc3)cc2c1=O)c1ccc(F)c(Cl)c1,.
Cc1ccc(-c2ccc3nnc(CNC(=O)c4ccc[nH]4)n3n2)cc1C,.
Cc1ccccc1-c1cc(C(=O)NCc2cnn(C)c2)c2c(c1)N(C)CCO2,31.6µM
COCCNC(=O)[C@@H]1C[C@H](Oc2ccccc2)CN1C(=O)c1sc(C)nc1C,.
O=C(c1ccc[nH]1)N1CCC(n2cc(-c3nc(-c4ccccc4)no3)nn2)CC1,.
CC(C)(C)C(=O)/C=c1/[nH]c(=O)/c(=C/c2cccc(C(F)(F)F)c2)s1,.
COc1ccc(-c2c(C)oc3c(C)c(OCCN4CCC(C(N)=O)CC4)ccc3c2=O)cc1,.
CCNC(=O)NC(=O)COc1ccc2ccc(=O)oc2c1,.
O=C(C1CCC(=O)N(C2CCCC2)C1)N1CCN(c2nccs2)CC1 (stereo not drawn),.
CCN(C)Cc1cccc(CNC(=O)c2cc(C)nc3ccccc23)c1,.
COc1cccc(CCNC(=O)c2c(C)noc2-c2ccc(OC(F)(F)F)cc2)c1,.
Cc1cc(C(=O)N2CCCCC2)c2c(C3CCNC3)noc2n1 (stereo not drawn),89µM
Cc1oc(-c2ccccc2)nc1C(=O)Nc1cccc(F)c1,.
O=C(C1CCCN(Cc2cccc3ccccc23)C1)N1CCCCC1 (stereo not drawn),.
O=C(NCCn1ccn2nc(-c3ccc(F)cc3)cc2c1=O)c1cccc2[nH]ccc12,28.2µM
Cc1cc(CN2C[C@@H](CO)[C@H](NC(=O)c3ccccc3)C2)n(C)n1,.
COC[C@H]1NC(=O)CC[C@H]1C(=O)NCCCc1ccccc1,.
COC[C@@H]1CN(Cc2cccc(OC)c2OC)C[C@H]1c1ccncc1,.
Cc1cn2nc(C(=O)Nc3cccc(F)c3C)cc2c(N2CCCC2)n1,25.1µM
CN(CC(=O)Nc1ccccc1Cl)C(=O)c1nn(-c2ccccc2)c2c1CCC2,.
O=C([C@@H]1C[C@H](Oc2ccccc2)CN1C(=O)Cc1c[nH]c2ccccc12)N1CCOCC1,.
O=[N+]([O-])c1cccc(N/N=C/c2cccc(Br)c2)c1,.
CC(C)(C)CC(C)(C)c1ccc(O)c(Sc2cc(C(C)(C)CC(C)(C)C)ccc2O)c1,.
Cc1ncc2n1C(=O)N(C1CCN(Cc3ccc(F)cc3)CC1)C2,.
